Compound activity (PubChem BioAssay)
Only some compounds are listed: those with a hit (about 7.3% of all), similar ones and a draw of the others.
HCMV antiviral – inhibitors of human cytomegalovirus. HFF cells, HCMV-luciferase reporter, 72 h; stronger effect = lower value. activity change, negative = inhibition, % at 57.5 µM. hit rate 4.5% among 410,000. AID 1259415; in the data active = activity change below about -60%; inconclusive = no clear call, values can overlap the other calls; inactive = above about -39%
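Human foreskin fibroblasts infected with luciferase-reporter HCMV at MOI 1 PFU/cell, compounds at two doses. Luciferase measured 72 h post infection; normalized to buffer-only basal and Salinomycin (10uM) controls.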
HCV inhibitor – blocks hepatitis C virus; Potency, µM (highest dose often 41.8 µM), for the others: at the top dose activity change, negative = inhibition, most hits filed as inhibitors; Huh7.5.1 HCVcc-Cre infection, luciferase reporter, 44 h; hit rate 3.4% among 340,000; AID 651820; active = well fitted inhibition curve with a large enough effect; inconclusive = small, poorly fitted or top-dose-only effect, or another doubt; inactive = no such curve, though single readings can be large or run the other way; also: potency is read from the fitted curve at half-maximal effect
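Compounds are dispensed onto cells plated 4 h earlier at 1,000 per well, with HCVcc-Cre virus (about 0.5 moi) added next. Following 44 h of culture, luminescent signal is measured for 15 sec after 15 min with substrate at room temperature.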
VACV mCherry inh – vaccinia inhibition (mCherry reporter); Vaccinia virus mCherry reporter infection, fluorescence; Potency, µM (titrated, usually from 36.5 µM), without a hit: at the highest dose activity change, negative = inhibition, actives largely listed as inhibitors; hit rate 0.63% among 310,000; AID 720579; calls by dose curve; tested in A549 cells; also: potency is read from the fitted curve at half-maximal effect; nearly all actives have a fitted effect of over 35% in size
VACV Venus inh – vaccinia inhibition (Venus reporter); Potency, µM (series often up to 36.5 µM), without a hit: top-dose activity change, negative = inhibition, most hits filed as inhibitors; Vaccinia virus Venus reporter expression, fluorescence; hit rate 0.46% among 330,000; calls by dose curve; tested in A549 cells; also: potency is read from the fitted curve at half-maximal effect; nearly all actives have a fitted effect of over 30% in size
FMDV inh – antivirals against foot and mouth disease virus. hit rate 1.2% among 410,000. Potency, µM (titrated, usually from 57.9 µM), for the others: at the top dose activity change, negative = inhibition, most hits filed as inhibitors. FMDV antiviral cell-based qHTS; calls by dose curve; tested in HEK293T cells; also: read-out not given here; potency is read from the fitted curve at half-maximal effect; nearly all actives have a fitted effect of over 45% in size
* = called active by the depositor; i = inactive; ? = inconclusive; nt = no result shown; ! = repeats disagree; [ ] = another dose, or the depositor's remark. % is scaled to controls: 0 for no effect and ±100 for the full control effect.

SMILES	HCMV antiviral	HCV inhibitor	VACV mCherry inh	VACV Venus inh	FMDV inh
S=C(NCCc1ccc(Cl)cc1)NC1CCCC1	-69*	?	nt	nt	50%
Cc1ccccc1CN1[C@@H](Cc2ccccc2)COCCS1(=O)=O	-9	-1%	-27%	-16%	0%
C/C(CC(=O)NC(C)(C)C)=N\NC(N)=S	-19	17%	10µM*	?	15%
CCOc1ccccc1NC(=O)COc1coc(CN2CCCc3ccccc32)cc1=O	-5	13µM*	?	-22%	?
Cn1c(C(=O)NCc2ccccc2)cc2oc3ccccc3c21	-89*	?	5µM*	-7%	41%
COC(CNC(=O)c1ccc2nc(-c3ccccc3)c(-c3ccccc3)nc2c1)OC	6	10µM*	-3%	-9%	0%
Cc1ccc(CNC(=O)CCNC(=O)c2ccco2)cc1	2	8%	nt	-11%	17%
CC(=O)c1ccc(Nc2cc(C)nc3c(C)cc(C)cc23)cc1	?	?	-30%	-25%	-8%
CN1CCCN(C(=O)/C=C/c2ccc(Cl)cc2Cl)CC1	-62*	?	i	-9%	-3%
C=CCN1C=C/C(=C\C=C(C#N)C#N)c2ccccc21	-20	10µM*	i	i	-22%
COc1ccc2c(c1)c(C(C)=O)c(C)n2CCc1ccc(OC)c(OC)c1	-5	?	nt	nt	?
O=C1NC2(CCCCC2)C(=O)N1Cc1cccc(C(F)(F)F)c1	-103*	0%	nt	nt	-7%
CC(C)(CCl)C(=O)Nc1ccc(OC(F)(F)F)cc1	-19	-9%	i	-14%	5%
CNC(=O)OCc1nc(SSC(C)(C)C)n(C)c1COC(=O)NC	-76*	?	-24%	?	35µM*
CN1CCN(CCNC(=O)c2ccc3nc(-c4ccc(F)cc4)c(-c4ccc(F)cc4)nc3c2)CC1	-33	2.2µM*	-26%	?	-26%
CCN(CC)c1ccc(/C=C2\SC(=O)N(C(C)C)C2=O)o1	nt	10µM*	i	40%	19%
COC(=O)N1C(=O)[C@](CC(C)C)(c2ccccc2)N1C(=O)OC	30	-7%[8.37 µM]	-28%	?	35µM*
Cc1cc(/C=C(\C#N)C(=O)N2CCOCC2)c(C)n1C1CCCC1	-84*	-15%	nt	nt	-3%
Cc1ccccc1CCNC(=O)CCn1nc(C)c2c(C)n(-c3ccccc3)nc2c1=O	-60*	-23%	nt	nt	-19%
O=C(NC(=S)Nc1cccc2[nH]ncc12)c1ccccc1	-62*	0%	i	-7%	15%
CCOCCn1ccc2c(OCC(=O)Nc3cccc(F)c3)cccc2c1=O	12	nt	-4%	1%	-3%
OCC[C@H]1C[C@@H](O)[C@H](O)[C@@]2(CCCCO2)O1	-21	-12%[8.37 µM]	-4%	1%	-1%
CCOC(=O)c1noc2ncnc(Nc3cccc(OC)c3)c12	-10	nt	-5%	2%	-2%
C[C@H](NC(=O)c1nc[nH]c1C(=O)N(C)CCO)c1ccccc1	1	nt	2%	-1%	-8%
CC(=O)c1cccc(NC(=O)c2ccc(S(=O)(=O)N3CCCCC3)cc2)c1	?	?	-4%	-19%	?
SMILES	HCMV antiviral	HCV inhibitor	VACV mCherry inh	VACV Venus inh	FMDV inh
N#C/C(=C\c1cccnc1)C(=O)Nc1cccc2ccccc12	135	32%	-8%	-9%	25µM*
Cc1ccc(C)c(-c2cc(C(=O)NCc3cccs3)c3ccccc3n2)c1	-12	13µM*	nt	nt	-17%
COc1ccc(C2c3ccc4ccccc4c3Oc3ncn(CCCO)c(=N)c32)cc1OC (centres undefined)	-34	13µM*	-6%[7.34 µM]	-24%[7.34 µM]	-21%
CC1CCCCC1NC(=O)CSc1nnc(-c2ccco2)n1N (centres undefined)	-15	nt	-18%	-12%	-26%
Cc1cccc2c1N(Cc1ccccc1OCCC(C)C)C(=O)C2=O	-93*	nt	-28%	-27%	0%
Cc1cc(C)c2nc(C)cc(Nc3ccc(C(=O)NCCO)cc3)c2c1	-91*	-13%	-7%	-15%	-24%
Cc1ccc(Nc2nc(N/N=C\c3ccc4c(c3)OCO4)nc(N3CCOCC3)n2)cc1	?	11µM*	?	?	-25%
C1=Nc2ccccc2/C1=C/c1c[nH]c2ccccc12	nt	nt	-17%	21%	nt
COc1cccc(C2CC(=O)Nc3cc4c(cc32)OCO4)c1OC(C)C (centres undefined)	?	nt	?	-30%	?
CCCOc1ccc(F)cc1-c1cc(C(=O)Nc2cc(OC)ccc2OC)[nH]n1	-80*	nt	i	-15%	-12%
Cc1cccc(NC(=O)c2cc(S(=O)(=O)c3ccccc3)ccc2Cl)c1	-107*	7.9µM*	nt	?	-40%
CCCCN1C=CC(=C2C(=O)c3ccccc3C2=O)C=C1	-88*	-10%	i	-23%	10µM*
C[C@@H](C(=O)NCc1c(F)cccc1Cl)N1C(=O)N2CCc3c([nH]c4ccccc34)[C@@]2(C)C1=O	3	11µM*	-2%	-2%	?
CC1=NNC(=O)/C1=C\c1cn(-c2ccccc2)nc1-c1ccc(F)cc1	nt	4.5µM*	10µM*	10µM*	11µM*
Clc1ccc2c(NCc3ccccn3)ccnc2c1	-72*	?	nt	nt	?
COC[C@@H]1CCCN1c1ccc2c(c1)O[C@@H](COCc1ccccc1)CN([C@H](C)c1ccccc1)S2(=O)=O	-65*	nt	1%	3%	11%
C1=Nc2ccccc2/C1=C/c1ccccc1	nt	nt	-14%	-6%	nt
CCOc1ccc(NC(=O)c2ccc3c(c2)OCCO3)cc1S(=O)(=O)N(CC)CC	-20	2.8µM*	nt	nt	-5%
C=CCN1C[C@H](C)N(C(c2ccc(C(=O)N(CC)CC)cc2)c2cccc(OC)c2)CC1C (some centres undefined)	-65*	nt	nt	nt	nt
CCOC(=O)c1cccc(NC(=O)[C@H](CSCc2ccccc2)N2Cc3ccccc3C2=O)c1	-24	nt	-17%	-13%	43%
O=C(NCCc1ccc(Cl)cc1)Nc1ccc(F)cc1	-31	5%	-16%	-8%	12%
Cc1nnc(SCC(=O)N2c3ccccc3C(C)(c3ccccc3)CC2(C)C)s1 (centres undefined)	-62*	?	?	?	40µM*
CCCCOc1ccc(CN2C(=O)C(=O)c3cc(C)ccc32)cc1OC	-1	nt	?	?	-16%
Cn1cc(CN2CCCC(C(=O)Nc3cccc(-n4cccn4)c3)C2)cn1 (centres undefined)	-8	3%	-21%	-4%	2%
